Sequences and labels used below:
B1: Caulobacter ParB omega fusion; a variant is named by its letters at X, in order, B8GW30 (parent)
chain: MESVVVGEPGMSEGRRGLGRGLSALLGEVDAAPAQAPGEQLGGSREAPIEILQRNPDQPRRTFREEDLEDLSNSIREKGVLQPILVRPSPDTAGEYQIVAGERAWRAAQRAGLKTVPIMVRELDDLAVLEIGIIENVQRADLNVLEEALSYKVLMEKFERTQENIAQTIGKSXSHVANXMRLLXLPDEVQSYLVSGELTAXHARAIAAAADPVALAKQIIEGGLSVRETEALARKAPNLSAGKSKGGRPPRVKDTDTQALESDLSSVLGLDVSIDHRGSTGTLTITYATLEQLDDLCNRLTRGI

Experimental findings from a collection of fitness landscapes (doi:10.1016/j.celrep.2020.107928) are described below.

Over roughly 81,000 sequences, “one-hybrid fitness for binding parS DNA” has its median near -0.17; the highest 2% begin near 0.51. This excerpt belongs to a sample that is enriched for the highest values.

The variants in the assay derive from B1. Kind of assay: one-hybrid fitness for binding parS DNA (scaled: cognate 1, non-cognate 0); higher = stronger binding. To be noted: with parS DNA site. An outline of the steps: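 The reporter was HIS3, with the binding site 19 bp from the promoter, in E. coli USO used for bacterial one-hybrid selection of Caulobacter ParB libraries with four specificity codons randomised. Growth was on M9 lacking histidine, with 0.1 mM IPTG and 5 mM 3-AT, for 48 hours at 37°C. Illumina sequencing covered plasmids before and after selection; three replicate libraries were pooled and variants with under 10 reads dropped. A fitness score is the log change in variant-to-wild-type read ratio, rescaled to the cognate and non-cognate references.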
Consider NLSL, for which the “one-hybrid fitness for binding parS DNA” value is at most 0.2.

Regarding LPEL, the “one-hybrid fitness for binding parS DNA” value was at most 0.2.

Regarding PHQK, the “one-hybrid fitness for binding parS DNA” value is at most 0.2.

For the variant LEDW, the “one-hybrid fitness for binding parS DNA” value is at most 0.2.

With EWQP, the “one-hybrid fitness for binding parS DNA” value is at most 0.2.

ATNC: the “one-hybrid fitness for binding parS DNA” value is at most 0.2.

With RIHT, the “one-hybrid fitness for binding parS DNA” value was 0.936.

Regarding RIHP, the “one-hybrid fitness for binding parS DNA” value was at most 0.2.

As to RCHT, the “one-hybrid fitness for binding parS DNA” value worked out at 0.906.

Take RHHP: the “one-hybrid fitness for binding parS DNA” value was at most 0.2.

On to RMHT, for which the “one-hybrid fitness for binding parS DNA” value amounted to 0.946.

Turning to RIHH, the “one-hybrid fitness for binding parS DNA” value was at most 0.2.

As for RMHP, the “one-hybrid fitness for binding parS DNA” value is at most 0.2.

Regarding RHHT, the “one-hybrid fitness for binding parS DNA” value was found to be 0.869.

For RPHT, the “one-hybrid fitness for binding parS DNA” value was at most 0.2.

As to RHHH, the “one-hybrid fitness for binding parS DNA” value is at most 0.2.

In the case of RMHH, the “one-hybrid fitness for binding parS DNA” value is 0.274.

Regarding REHT, the “one-hybrid fitness for binding parS DNA” value is at most 0.2.

Turning to RGFW, the “one-hybrid fitness for binding parS DNA” value is at most 0.2.

For the variant HQMY, the “one-hybrid fitness for binding parS DNA” value is at most 0.2.

Regarding VSHP, the “one-hybrid fitness for binding parS DNA” value was at most 0.2.

Regarding WWRR, the “one-hybrid fitness for binding parS DNA” value was at most 0.2.

In the case of RVEY, the “one-hybrid fitness for binding parS DNA” value was 0.353.

As to LLVS, the “one-hybrid fitness for binding parS DNA” value was at most 0.2.

Consider PHSW, for which the “one-hybrid fitness for binding parS DNA” value was at most 0.2.

As for HGMV, the “one-hybrid fitness for binding parS DNA” value was at most 0.2.

As for SLSC, the “one-hybrid fitness for binding parS DNA” value is at most 0.2.

Regarding PKWC, the “one-hybrid fitness for binding parS DNA” value was at most 0.2.

Turning to SQSD, the “one-hybrid fitness for binding parS DNA” value was at most 0.2.

For HHCS, the “one-hybrid fitness for binding parS DNA” value is at most 0.2.

On to CACK, for which the “one-hybrid fitness for binding parS DNA” value was at most 0.2.

Take TVNL: the “one-hybrid fitness for binding parS DNA” value was at most 0.2.

With YQLS, the “one-hybrid fitness for binding parS DNA” value is at most 0.2.

On to RTHM, for which the “one-hybrid fitness for binding parS DNA” value came to 0.317.

Turning to RSHT, the “one-hybrid fitness for binding parS DNA” value is 0.876.

Consider RTHT, for which the “one-hybrid fitness for binding parS DNA” value is 0.908.

Regarding RTHK, the “one-hybrid fitness for binding parS DNA” value was at most 0.2.

Regarding RSHN, the “one-hybrid fitness for binding parS DNA” value is 0.412.

With RSHD, the “one-hybrid fitness for binding parS DNA” value is at most 0.2.

As to PPLK, the “one-hybrid fitness for binding parS DNA” value is at most 0.2.

Regarding HGKG, the “one-hybrid fitness for binding parS DNA” value is at most 0.2.

On to TTRW, for which the “one-hybrid fitness for binding parS DNA” value is at most 0.2.

Turning to YNRL, the “one-hybrid fitness for binding parS DNA” value is at most 0.2.

Regarding YMLS, the “one-hybrid fitness for binding parS DNA” value was at most 0.2.

For the variant RCKG, the “one-hybrid fitness for binding parS DNA” value worked out at 0.89.

For RSKG, the “one-hybrid fitness for binding parS DNA” value is 0.944.

Take RSKQ: the “one-hybrid fitness for binding parS DNA” value is at most 0.2.

For RSKR, the “one-hybrid fitness for binding parS DNA” value was at most 0.2.

Regarding RPKG, the “one-hybrid fitness for binding parS DNA” value is at most 0.2.

In the case of RDKG, the “one-hybrid fitness for binding parS DNA” value turned out to be 0.274.

Turning to NLKV, the “one-hybrid fitness for binding parS DNA” value is at most 0.2.

As for YAAA, the “one-hybrid fitness for binding parS DNA” value is at most 0.2.

With TCWR, the “one-hybrid fitness for binding parS DNA” value was at most 0.2.

WDTT: the “one-hybrid fitness for binding parS DNA” value is at most 0.2.

In the case of VAYM, the “one-hybrid fitness for binding parS DNA” value was at most 0.2.

Take AACS: the “one-hybrid fitness for binding parS DNA” value was at most 0.2.

As to GVIV, the “one-hybrid fitness for binding parS DNA” value was at most 0.2.

RGFH: the “one-hybrid fitness for binding parS DNA” value is at most 0.2.

As for RGFS, the “one-hybrid fitness for binding parS DNA” value is 0.584.

As to RGAS, the “one-hybrid fitness for binding parS DNA” value was 0.734.

Regarding RGAH, the “one-hybrid fitness for binding parS DNA” value is at most 0.2.

With RGFD, the “one-hybrid fitness for binding parS DNA” value was at most 0.2.

With RGAD, the “one-hybrid fitness for binding parS DNA” value was at most 0.2.

For QGMN, the “one-hybrid fitness for binding parS DNA” value was at most 0.2.

Take VPQV: the “one-hybrid fitness for binding parS DNA” value was at most 0.2.

Take SYEL: the “one-hybrid fitness for binding parS DNA” value was at most 0.2.

Consider RWYH, for which the “one-hybrid fitness for binding parS DNA” value was at most 0.2.

For RWSP, the “one-hybrid fitness for binding parS DNA” value was at most 0.2.

As to RWWF, the “one-hybrid fitness for binding parS DNA” value is at most 0.2.

For RWWN, the “one-hybrid fitness for binding parS DNA” value is at most 0.2.

As for RWYN, the “one-hybrid fitness for binding parS DNA” value turned out to be 0.223.

With RWID, the “one-hybrid fitness for binding parS DNA” value is at most 0.2.

RWYS: the “one-hybrid fitness for binding parS DNA” value stood at 0.803.

On to RWWS, for which the “one-hybrid fitness for binding parS DNA” value is 0.644.

Turning to RWIS, the “one-hybrid fitness for binding parS DNA” value was determined as 0.609.

Consider RWSS, for which the “one-hybrid fitness for binding parS DNA” value is 0.912.

For RWSH, the “one-hybrid fitness for binding parS DNA” value was at most 0.2.

With RWPS, the “one-hybrid fitness for binding parS DNA” value stood at 0.444.

Regarding STYW, the “one-hybrid fitness for binding parS DNA” value is at most 0.2.

With GPTL, the “one-hybrid fitness for binding parS DNA” value is at most 0.2.

Consider TSHS, for which the “one-hybrid fitness for binding parS DNA” value was at most 0.2.

QPMV: the “one-hybrid fitness for binding parS DNA” value is at most 0.2.

On to PMGR, for which the “one-hybrid fitness for binding parS DNA” value is at most 0.2.

For the variant YPVG, the “one-hybrid fitness for binding parS DNA” value is at most 0.2.
